The source of these data is PubChem BioAssay.

For part of these data: Potency and affinity values are given separately. Active and inactive are the calls of the source.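 How the source made its calls, unless noted: active means dose curve with midpoint inside tested range, moderate steepness, plateau gap beyond fit error, low compound glow and bead-link interference; inactive means the rest.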

Experiment [1] has as its target Cell division control protein 42 homolog (Homo sapiens) (UniProt P60953). Put plainly: activated mutant Cdc42 GTP-binding inhibitors, dose response, biochemical, multiplex bead flow cytometry, Bodipy-FL-GTP (AID 1333;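 active means fitted half-maximal concentration within the tested dose range, moderate curve steepness, a statistically real signal drop, and little compound fluorescence or tag-binding interference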).
Experiment [2] has the same target. In words: wildtype Cdc42 GTP-binding inhibitors, dose response, biochemical, multiplex bead flow cytometry, Bodipy-FL-GTP (AID 1334;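 active means fitted half-maximal concentration within the tested range, moderate curve steepness, significant signal drop, and little compound fluorescence or bead-linkage interference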). Conditions: bead-based flow cytometry, Bodipy-FL-GTP binding to GST-Cdc42; at 100 µM (top of the series) unless noted.
Experiment [3] concerns the target GTPase HRas (Homo sapiens) (UniProt P01112). In words: inhibitors of GTP binding to wildtype Ras, dose response, biochemical, multiplex bead flow cytometry (AID 1335;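 active means fitted half-maximal concentration within 10 nM to 100 µM, steepness 0.5 to 2, significant signal drop, low assay interference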). Conditions: bead-based flow cytometry, Bodipy-GTP binding to GST-Ras; at 100 µM (top of the series) unless noted.
In experiment [4] the test system is Ras-related protein Rab-7a (dog), GTP binding. Put plainly: Rab7 GTP binding inhibitors, potency, dose response, biochemical, wildtype, multiplex bead flow cytometry (AID 1336; call rule not given here).
In experiment [5] the target is Ras-related C3 botulinum toxin substrate 1 (Homo sapiens) (UniProt P63000). In words: wildtype Rac1 GTP binding inhibitors, dose response, biochemical, multiplex bead flow cytometry (AID 1340). Conditions: GST-Rac1 beads, Bodipy-FL-GTP binding; at 100 µM (top of the series) unless noted.
Experiment [6] deals with GTPase HRas (Homo sapiens) (UniProt P01112). In words: activated Ras mutant GTP binding inhibitors, dose response, biochemical, multiplex bead flow cytometry (AID 1341;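 active means dose-response curve with midpoint inside the tested range, moderate steepness, significant amplitude and little compound fluorescence or bead-attachment interference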;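 further: GST-tagged constitutively activated Ras mutant immobilized on beads and multiplexed with other GTPases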).
Sequence of GTPase HRas (Homo sapiens) (P01112 whole entry, looked up): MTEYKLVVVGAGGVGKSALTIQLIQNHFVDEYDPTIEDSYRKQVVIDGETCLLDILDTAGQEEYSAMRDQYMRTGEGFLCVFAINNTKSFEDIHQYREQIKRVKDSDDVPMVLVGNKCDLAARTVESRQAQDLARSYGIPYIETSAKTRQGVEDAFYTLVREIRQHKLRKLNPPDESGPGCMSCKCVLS

Sequence of Cell division control protein 42 homolog (Homo sapiens) (P60953 whole entry, looked up): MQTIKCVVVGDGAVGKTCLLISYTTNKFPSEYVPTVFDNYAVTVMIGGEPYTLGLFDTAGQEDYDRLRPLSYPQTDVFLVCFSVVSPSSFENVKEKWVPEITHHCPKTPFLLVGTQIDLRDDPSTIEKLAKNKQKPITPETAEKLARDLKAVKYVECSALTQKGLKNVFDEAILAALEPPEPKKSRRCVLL

For the molecule `COC(=O)c1cc(NC(=O)c2cccc(Cl)c2)c(=O)oc1/C=C/Nc1cc(C)cc(C)c1`, the molecule was classed as inactive in experiment [1], in experiment [4] and in experiment [6]. Moreover, the fluorescence, percent of control (lower = inhibition) in experiment [2] came out at 193%. Also, the GTP binding, percent of control in experiment [3] was determined as 237%. The GTP binding signal, raw median fluorescence (lower = inhibition) (MCF (arbitrary fluorescence units)) in experiment [5] worked out at 563.

Regarding `CCOc1ccc(-n2nc3c(=S)[nH]nc(C)c3c2C)cc1`, the molecule was called inactive in experiment [1], in experiment [4] and in experiment [6]. Further, the fluorescence, percent of control (lower = inhibition) in experiment [2] was found to be 53.6%. Also, in experiment [3], the GTP binding, percent of control is 66.6%. Besides, in experiment [5], the GTP binding signal, raw median fluorescence (lower = inhibition) (MCF (arbitrary fluorescence units)) came to 0.

Take `Cn1c(SCC(=O)Nc2cccc(Br)c2)nnc1-c1cc2ccccc2o1`: the molecule was classed as inactive in experiment [1], in experiment [4] and in experiment [6]. The fluorescence, percent of control (lower = inhibition) in experiment [2] was found to be 101%. Besides, in experiment [3], the GTP binding, percent of control turned out to be 189%. For the same molecule, the GTP binding signal, raw median fluorescence (lower = inhibition) (MCF (arbitrary fluorescence units)) in experiment [5] is 180.

On to `CCOC(=O)c1ccc2ncc(-c3ccccc3)nc2c1`, for which the call in experiment [1], in experiment [4] and in experiment [6] was inactive. Moreover, the fluorescence, percent of control (lower = inhibition) in experiment [2] is 33.5%. In experiment [3], this molecule displayed a GTP binding, percent of control of 79.4%. The same molecule had a GTP binding signal, raw median fluorescence (lower = inhibition) (MCF (arbitrary fluorescence units)) in experiment [5] of 259.

With `O=C(Nc1ccc(N2CCOCC2)c(Cl)c1)c1ncn[nH]1`, the molecule was called inactive in experiment [1], in experiment [4] and in experiment [6]. In experiment [2], the fluorescence, percent of control (lower = inhibition) stood at 104%. In addition, the GTP binding, percent of control in experiment [3] is 203%. Besides, the GTP binding signal, raw median fluorescence (lower = inhibition) (MCF (arbitrary fluorescence units)) in experiment [5] turned out to be 241.

Turning to `O=C(O)c1nnn(Cc2ccccc2)c1C(=O)O`, the molecule was classed as inactive in experiment [1], in experiment [4] and in experiment [6]. In experiment [2], the fluorescence, percent of control (lower = inhibition) amounted to 60.5%. Besides, the GTP binding, percent of control in experiment [3] turned out to be 82.2%. In addition, the GTP binding signal, raw median fluorescence (lower = inhibition) (MCF (arbitrary fluorescence units)) in experiment [5] turned out to be 33.

In the case of `COc1ccc(OCc2nc3c4cc(OC)c(OC)cc4nc(=S)n3[nH]2)cc1`, the result in experiment [1], in experiment [4] and in experiment [6] was inactive. Moreover, the fluorescence, percent of control (lower = inhibition) in experiment [2] was 31.9%. Further, the GTP binding, percent of control in experiment [3] came to 75.5%. Further, the GTP binding signal, raw median fluorescence (lower = inhibition) (MCF (arbitrary fluorescence units)) in experiment [5] was determined as 186.

In the case of `COC(=O)c1c(N2C(=O)[C@H]3[C@@H](C2=O)[C@]2(C(=O)Nc4c2ccc(C)c4C)N2CCC[C@@H]32)sc(C)c1C`, the result in experiment [1], in experiment [4] and in experiment [6] was inactive. Further, the fluorescence, percent of control (lower = inhibition) in experiment [2] was 55.3%. In experiment [3], this molecule yielded a GTP binding, percent of control of 71.4%. Further, in experiment [5], the GTP binding signal, raw median fluorescence (lower = inhibition) (MCF (arbitrary fluorescence units)) was determined as 0.

On to `COc1cc(N2CCCC2)c(OC)cc1/C=C(/C#N)c1cccc(Br)c1`, for which the result in experiment [1], in experiment [4] and in experiment [6] was inactive. The fluorescence, percent of control (lower = inhibition) in experiment [2] came out at 103%. Also, the GTP binding, percent of control in experiment [3] turned out to be 110%. For the same molecule, in experiment [5], the GTP binding signal, raw median fluorescence (lower = inhibition) (MCF (arbitrary fluorescence units)) amounted to 228.

Turning to `Cc1cc(C)cc(OCCSc2nc3ccccc3n2CC(=O)O)c1`, the result in experiment [1], in experiment [4] and in experiment [6] was inactive. Further, the fluorescence, percent of control (lower = inhibition) in experiment [2] is 58.4%. In experiment [3], this molecule gave a GTP binding, percent of control of 87.4%. The molecule further returned a GTP binding signal, raw median fluorescence (lower = inhibition) (MCF (arbitrary fluorescence units)) in experiment [5] of 31.

For the molecule `CCN(CC)c1ccc(/C=c2/sc3nnc(-c4ccccc4C)n3c2=O)cc1`, the call in experiment [1], in experiment [4] and in experiment [6] was inactive. Further, the fluorescence, percent of control (lower = inhibition) in experiment [2] is 120%. The molecule further returned a GTP binding, percent of control in experiment [3] of 123%. Besides, the GTP binding signal, raw median fluorescence (lower = inhibition) (MCF (arbitrary fluorescence units)) in experiment [5] was found to be 236.

With `Nc1[nH]nc2ncc3cc4ccccc4nc3c12`, the molecule was called inactive in experiment [1], in experiment [4] and in experiment [6]. Also, the fluorescence, percent of control (lower = inhibition) in experiment [2] worked out at 34.1%. The molecule further came in with a GTP binding, percent of control in experiment [3] of 71.9%. This molecule also returned a GTP binding signal, raw median fluorescence (lower = inhibition) (MCF (arbitrary fluorescence units)) in experiment [5] of 153.

For `Cc1ccc(O)c(N=Cc2cc(Cc3ccccc3)cc([N+](=O)[O-])c2O)c1`, the result in experiment [1], in experiment [4] and in experiment [6] was inactive. In experiment [2], the fluorescence, percent of control (lower = inhibition) worked out at 30.7%. This molecule returned a GTP binding, percent of control in experiment [3] of 72.6%. The molecule further showed a GTP binding signal, raw median fluorescence (lower = inhibition) (MCF (arbitrary fluorescence units)) in experiment [5] of 111.

`Cc1noc(NS(=O)(=O)c2ccc(NC(=O)CSc3nnc4c(n3)[nH]c3ccccc34)cc2)c1C`: the molecule was called inactive in experiment [1], in experiment [4] and in experiment [6]. Also, the fluorescence, percent of control (lower = inhibition) in experiment [2] came out at 21.2%. In addition, in experiment [3], the GTP binding, percent of control was found to be 32.7%. The GTP binding signal, raw median fluorescence (lower = inhibition) (MCF (arbitrary fluorescence units)) in experiment [5] was found to be 41.2.

Take `CC(=O)Oc1cccc(C#CC(=O)c2ccc([N+](=O)[O-])cc2)c1`: the call in experiment [1], in experiment [4] and in experiment [6] was inactive. Moreover, the fluorescence, percent of control (lower = inhibition) in experiment [2] amounted to 35.4%. This molecule also yielded a GTP binding, percent of control in experiment [3] of 173%. The GTP binding signal, raw median fluorescence (lower = inhibition) (MCF (arbitrary fluorescence units)) in experiment [5] turned out to be 95.5.
